ALDH1A1 inh – inhibitors of human aldehyde dehydrogenase 1A1. P00352. Purified ALDH1A1, NADH fluorescence, propionaldehyde substrate. Potency, µM (highest dose often 75.3 µM), most hits filed as inhibitors. hit rate 7.3% among 220,000. AID 1030; active = well fitted inhibition curve with a large enough effect, not every such curve was filed as active; inconclusive = small, poorly fitted or top-dose-only effect, or another doubt; inactive = no such curve, though single readings can be large or run the other way
Gal4-VP16 FLuc – Gal4-VP16 reporter inhibition counter-screen; Drosophila S2 Gal4-VP16 UAS-luciferase, luminescence, 20 h; Potency, µM (top dose mostly 53.6 µM), actives largely listed as inhibitors; hit rate 3.5% among 310,000; AID 2546;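 note: Gal4-VP16 expression switched on by copper sulfate through the metallothionein promoter; nearly all actives have a fitted effect of over 50% in size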
PLK1 PBD inh – PLK1 (human) polo-box domain binding inhibition. Plk1 PBD binding of FITC phosphopeptide, fluorescence polarization. Potency, µM, hits mostly inhibitors. hit rate 2.8% among 360,000; note: series mostly up to about 57 µM; nearly all actives have a fitted effect of over 65% in size
Target sequence (P53350 whole entry, looked up, the tested form may be a part): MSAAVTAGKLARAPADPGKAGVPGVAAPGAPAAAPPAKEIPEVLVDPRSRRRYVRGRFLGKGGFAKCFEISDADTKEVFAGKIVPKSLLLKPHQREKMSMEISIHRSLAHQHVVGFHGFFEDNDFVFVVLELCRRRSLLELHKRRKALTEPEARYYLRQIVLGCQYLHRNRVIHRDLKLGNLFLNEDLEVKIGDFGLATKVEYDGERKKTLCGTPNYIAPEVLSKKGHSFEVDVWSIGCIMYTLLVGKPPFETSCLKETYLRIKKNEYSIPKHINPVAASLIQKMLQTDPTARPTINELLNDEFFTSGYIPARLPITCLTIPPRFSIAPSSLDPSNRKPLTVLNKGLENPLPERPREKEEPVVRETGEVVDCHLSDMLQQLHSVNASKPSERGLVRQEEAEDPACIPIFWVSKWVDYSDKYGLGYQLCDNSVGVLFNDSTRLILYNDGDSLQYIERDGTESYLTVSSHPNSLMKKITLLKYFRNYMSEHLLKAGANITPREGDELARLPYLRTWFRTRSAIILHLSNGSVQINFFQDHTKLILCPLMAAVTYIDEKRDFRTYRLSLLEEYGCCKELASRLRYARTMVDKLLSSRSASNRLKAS
RORgamma inh – ROR gamma (mouse) transcription inhibition | Drosophila S2 Gal4-RORgamma UAS-luciferase reporter, 20 h | hit rate 5.4% among 310,000 | Potency, µM (doses to about 53.6 µM), most hits filed as inhibitors | P51450; note: nearly all actives have a fitted effect of over 60% in size
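ROR gamma transcriptional activity was tracked as Gal4-UAS luciferase output in stably transfected Drosophila Schneider cells, with compound added 1 hr before 700 uM copper sulfate induction and a 20 hr ambient-temperature incubation.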
Sfp PPTase inh – blocks B. subtilis Sfp PPTase activity | Q9F4F7 | Biochemical Sfp PPTase activity, qHTS | Potency, µM, actives largely listed as inhibitors | hit rate 3.5% among 310,000;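 note: the enzyme is Sfp with the accession as filed and its product quenches rhodamine fluorescence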
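After 15 min at room temperature with compound, 15 nM Sfp received 5 uM rhodamine-CoA plus 12.5 uM BHQ-2-ybbR (50 mM Hepes pH 7.6, 10 mM MgCl2). Rate came from the fluorescence difference over 30 min, ex 525/em 598 nm.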
A number is an active result; [ ] = dose if it differs, or a comment. This is a sample that favours compounds with a hit; in the whole collection about 12% have one here. Unless noted, calls come from the whole dose curve; as a rule, active = well fitted curve in the direction sought with a large enough effect; inconclusive = small, poorly fitted or top-dose-only effect, or another doubt; inactive = no such curve, though single readings can be large; an effect the other way counts as inactive or inconclusive.

Results for COc1ccc(O)c(/C=N/NC(=O)c2c(C)nnn2-c2nonc2N)c1 ?
ALDH1A1 inh: inactive; Gal4-VP16 FLuc: inconclusive; PLK1 PBD inh: inactive; RORgamma inh: 11.2µM; Sfp PPTase inh: inactive

Results for Cc1ccc(S(=O)(=O)N2CCc3ccccc3C2)cc1 ?
Gal4-VP16 FLuc: inactive; PLK1 PBD inh: inactive; RORgamma inh: inactive; Sfp PPTase inh: inactive

Results for O=c1cc(-c2ccccc2O)oc2c1ccc1ccccc12 ?
ALDH1A1 inh: inactive; Gal4-VP16 FLuc: inactive; RORgamma inh: inactive; Sfp PPTase inh: inactive

Results for Cc1nnc(SCC(=O)Nc2ncc(Cl)cc2Cl)n1Cc1ccccc1 ?
ALDH1A1 inh: inconclusive; Gal4-VP16 FLuc: inconclusive; PLK1 PBD inh: inactive; RORgamma inh: 4µM; Sfp PPTase inh: inactive

How did O=C(O)c1ccccc1NS(=O)(=O)c1ccc(F)c(Cl)c1 do in these assays?
ALDH1A1 inh: inactive

Results for COCOCCn1cc(CN2CCS(=O)(=O)N(Cc3ccc(-c4ccc(F)nc4)cc3)C(CC(C)C)C2=O)nn1 (stereo not given) ?
PLK1 PBD inh: inactive

Results for COc1cc2[nH]c(=S)nc(NCCc3ccc(C)cc3)c2cc1OC ?
ALDH1A1 inh: inactive; Gal4-VP16 FLuc: 6.3µM; PLK1 PBD inh: 30µM; RORgamma inh: 0.89µM; Sfp PPTase inh: inactive

How did C=CCC(C)(O)c1ccccc1 (stereo not given) do in these assays?
ALDH1A1 inh: inactive; Gal4-VP16 FLuc: inactive; RORgamma inh: inactive; Sfp PPTase inh: inactive

What do the screens show for `CC[C@]1(c2ccccc2)NC(=O)N(C)C1=O`?
ALDH1A1 inh: inactive; Gal4-VP16 FLuc: inactive; RORgamma inh: inactive; Sfp PPTase inh: inactive

What do the screens show for `CCCCC(=O)NC(=S)Nc1c(C)cc(Br)cc1C`?
ALDH1A1 inh: 11µM; Gal4-VP16 FLuc: inconclusive; PLK1 PBD inh: 15µM; RORgamma inh: 5.6µM; Sfp PPTase inh: 35µM

How did C=CCn1c(CNS(=O)(=O)c2ccc(Cl)cc2)n[nH]c1=S do in these assays?
Gal4-VP16 FLuc: inactive; PLK1 PBD inh: inactive; RORgamma inh: inactive; Sfp PPTase inh: inactive

How did Nn1c(SCC(=O)NC2CCCCC2)nnc1C1CC1 do in these assays?
ALDH1A1 inh: 23.8µM; Gal4-VP16 FLuc: inactive; PLK1 PBD inh: inactive; RORgamma inh: inactive; Sfp PPTase inh: inactive

What do the screens show for `Cc1ccc(-c2nc(CS(=O)CC(=O)NCc3ccccc3)c(C)o2)cc1` (stereo not given)?
ALDH1A1 inh: inactive; Gal4-VP16 FLuc: inactive; PLK1 PBD inh: inactive; RORgamma inh: inconclusive; Sfp PPTase inh: inactive

What do the screens show for `CCC(c1nnnn1C1CCCC1)N1CCN(Cc2ccccc2)CC1` (stereo not given)?
ALDH1A1 inh: 14.1µM; Gal4-VP16 FLuc: inactive; PLK1 PBD inh: inactive; RORgamma inh: inconclusive; Sfp PPTase inh: inactive

What do the screens show for `O=c1oc2cc(O)ccc2cc1-c1nc2ccccc2o1`?
PLK1 PBD inh: 11µM

What do the screens show for `c1ccc(-n2nnnc2SCCCSc2nc3ccccc3s2)cc1`?
ALDH1A1 inh: 1.3µM; Gal4-VP16 FLuc: inactive; PLK1 PBD inh: inactive; RORgamma inh: inactive; Sfp PPTase inh: inactive

How did COc1c(C)cc(C(O)c2ncc(-c3ccc(C(F)(F)F)cc3)[nH]2)cc1C (stereo not given) do in these assays?
PLK1 PBD inh: inactive

What do the screens show for `Cc1sc2nc(SC3CCOC3=O)n(Cc3ccccc3)c(=O)c2c1C` (stereo not given)?
ALDH1A1 inh: 15.8µM; Gal4-VP16 FLuc: inactive; PLK1 PBD inh: inactive; RORgamma inh: inactive; Sfp PPTase inh: inactive

What do the screens show for `COc1ccc(NC(=O)Cn2nnc(C(=O)NCc3ccc4c(c3)OCO4)c2N)c(OC)c1`?
Gal4-VP16 FLuc: inactive; PLK1 PBD inh: 21µM; RORgamma inh: inactive; Sfp PPTase inh: inactive

What do the screens show for `O=C(NNC(=O)C1CC=CCC1)c1ccccc1Cl` (stereo not given)?
Gal4-VP16 FLuc: inactive; PLK1 PBD inh: inactive; RORgamma inh: inactive; Sfp PPTase inh: inactive

How did CCNC(=S)NNc1ccccc1 do in these assays?
Gal4-VP16 FLuc: 3.98µM; PLK1 PBD inh: inactive; RORgamma inh: 0.708µM; Sfp PPTase inh: 35.5µM

Results for Cc1ccc2ccccc2c1C(O)c1ncc(-c2ccccc2Cl)[nH]1 (stereo not given) ?
PLK1 PBD inh: inactive

How did O=C(NCCNC(=O)c1cc(Cl)ccc1Cl)c1ccccn1 do in these assays?
Gal4-VP16 FLuc: inactive; PLK1 PBD inh: inactive; RORgamma inh: inactive; Sfp PPTase inh: inactive

What do the screens show for `OCc1cn(-c2ccccc2)nc1-c1ccco1`?
ALDH1A1 inh: inconclusive; Gal4-VP16 FLuc: inactive; PLK1 PBD inh: inactive; RORgamma inh: inactive; Sfp PPTase inh: inconclusive

How did CC(C)(C)OC(=O)[C@H](Cc1ccccc1)NC(=O)c1nc[nH]c1C(=O)NCCCCCN do in these assays?
PLK1 PBD inh: inactive

How did Cc1cc(C)c(C(O)c2ncc(-c3ccccc3Cl)[nH]2)c(C)c1 (stereo not given) do in these assays?
PLK1 PBD inh: inactive

How did Cc1sc2ncnc(NCC(C)(C)N3CCOCC3)c2c1C do in these assays?
ALDH1A1 inh: inactive; Gal4-VP16 FLuc: 17.8µM; PLK1 PBD inh: inactive; RORgamma inh: inconclusive; Sfp PPTase inh: inactive

What do the screens show for `O=C(COC(=O)C12CC3CC(CC(O)(C3)C1)C2)Nc1ccc(Cl)c(S(=O)(=O)N2CCOCC2)c1`?
PLK1 PBD inh: inactive

What do the screens show for `CC(C)(C)c1ccc(C(=O)O/N=C(\N)c2ccccn2)cc1`?
Gal4-VP16 FLuc: 5µM; PLK1 PBD inh: inactive; RORgamma inh: 0.16µM; Sfp PPTase inh: inactive

How did COCCN(C(=O)Cc1cccs1)C(C(=O)NC1CCCC1)c1ccc(OC)c(OC)c1 (stereo not given) do in these assays?
ALDH1A1 inh: inactive; Gal4-VP16 FLuc: inactive; PLK1 PBD inh: inactive; RORgamma inh: inactive; Sfp PPTase inh: inactive

Results for CCOC(=O)C1(C)CCN1C(=O)c1c(F)cccc1F (stereo not given) ?
PLK1 PBD inh: inactive
